Most compounds without a hit are left out; they make up all but 1.3% or so of the library.
S1P3 antagonist – S1P3 (human) receptor antagonism; CHO S1P3 NFAT-BLA reporter, FRET fluorescence, antagonist mode; inhibition, % at 4.98 µM; 170,000 compounds, 0.27% hits; AID 485;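 active = inhibition above the plate cutoff, the mean inhibition of test wells on that plate plus 3 SD, cut at about 28% in these data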;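 note: cells challenged with S1P at its EC80 of 0.8 µM; blue over green emission ratio from cleaved BLA substrate after 4 h stimulation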
PERK inh – inhibitors of human PERK kinase; inhibition, % at 5.6 µM; 220,000 compounds, 0.17% hits; Q9NZJ5; CHO PERK-DD fusion, SEAP luminescence translation reporter;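 active = inhibition above the mean inhibition of all tested compounds plus 3 SD, set separately per screening campaign, cut at about 2.9% in these data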;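 note: PERK kinase domain activated by AP20187 dimerizer at 100 nM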
Target sequence (Q9NZJ5 whole entry, looked up, the tested form may be a part): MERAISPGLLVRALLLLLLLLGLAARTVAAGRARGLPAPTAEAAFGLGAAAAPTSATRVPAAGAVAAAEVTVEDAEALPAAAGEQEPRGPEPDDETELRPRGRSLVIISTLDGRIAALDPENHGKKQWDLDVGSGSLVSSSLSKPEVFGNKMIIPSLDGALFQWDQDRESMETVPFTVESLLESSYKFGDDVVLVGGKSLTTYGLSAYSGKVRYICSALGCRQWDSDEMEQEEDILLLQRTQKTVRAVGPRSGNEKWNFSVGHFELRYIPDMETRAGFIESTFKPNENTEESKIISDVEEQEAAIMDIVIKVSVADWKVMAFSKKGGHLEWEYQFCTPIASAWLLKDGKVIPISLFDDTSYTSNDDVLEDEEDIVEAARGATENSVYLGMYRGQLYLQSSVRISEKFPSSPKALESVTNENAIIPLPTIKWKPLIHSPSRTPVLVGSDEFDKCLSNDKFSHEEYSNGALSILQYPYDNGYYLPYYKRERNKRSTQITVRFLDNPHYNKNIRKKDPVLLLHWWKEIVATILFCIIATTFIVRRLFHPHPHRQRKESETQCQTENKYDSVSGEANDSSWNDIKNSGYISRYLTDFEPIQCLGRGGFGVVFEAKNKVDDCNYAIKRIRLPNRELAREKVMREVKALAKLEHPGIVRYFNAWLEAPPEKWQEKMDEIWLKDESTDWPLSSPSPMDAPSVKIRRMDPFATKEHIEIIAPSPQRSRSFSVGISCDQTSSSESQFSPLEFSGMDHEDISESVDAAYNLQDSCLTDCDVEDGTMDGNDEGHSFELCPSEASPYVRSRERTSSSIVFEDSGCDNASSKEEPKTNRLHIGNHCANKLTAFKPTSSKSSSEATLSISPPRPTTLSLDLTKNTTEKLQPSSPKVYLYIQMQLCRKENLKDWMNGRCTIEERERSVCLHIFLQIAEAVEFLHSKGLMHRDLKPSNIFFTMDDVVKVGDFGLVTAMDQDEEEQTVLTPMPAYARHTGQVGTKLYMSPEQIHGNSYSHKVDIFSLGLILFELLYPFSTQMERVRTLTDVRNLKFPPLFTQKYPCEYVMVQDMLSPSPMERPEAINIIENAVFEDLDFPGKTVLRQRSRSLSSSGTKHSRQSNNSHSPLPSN
m-calpain inh – blocks pig calpain II enzyme activity; purified calpain II, fluorogenic peptide substrate, 30 min; inhibition, % at 16 µM; 220,000 compounds, 0.37% hits;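 active = inhibition above about 50%, limit read from the data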
S1P4 agonist – agonists of human S1P4 receptor. 220,000 compounds, 0.35% hits. O95977. activation, % at 4.98 µM. S1P4-expressing cell line, agonist reporter assay; in the data active = activation above about 11%
S1P4 antag – human S1P4 receptor antagonism | O95977 | S1P4-expressing cells, antagonist mode, reporter read-out | inhibition, % at 4.98 µM | 220,000 compounds, 0.26% hits | AID 1510; in the data active = inhibition above about 29%
S1P4 agonist cf – confirmation of human S1P4 receptor agonists. shares compounds with S1P4 agonist. S1P4 agonist cell-based reporter assay. activation, % at 4.98 µM. 740 compounds, 7% hits. AID 1523; in the data active = activation above about 12%
S1P1 ag – counter-screen for S1P4 agonists: agonists of human S1P1; shares compounds with S1P4 agonist; S1P1 agonist cell-based assay, activation; activation, % at 4.98 µM; 740 compounds, 4% hits; in the data active = activation above about 21%
A number is an active result; - = inactive; . = no result given.

SMILES	S1P3 antagonist	PERK inh	m-calpain inh	S1P4 agonist	S1P4 antag	S1P4 agonist cf	S1P1 ag
CC(C)/C=N/Nc1nc(-c2ccc(Br)cc2)cs1	-	-	-	34	-	-	-
O=C(NCc1ccccc1)C(c1ccc(F)cc1)N(Cc1ccco1)C(=O)c1ccccn1 (stereo not drawn)	.	-	-	40.2	-	-	-
Cc1cc(OCCN2CCCCCC2)ccc1[N+](=O)[O-]	-	-	-	24.4	-	-	-
CC(=O)Nc1ccc(S(=O)(=O)N2CCC(=O)Nc3ccccc32)cc1	-	-	-	15.8	-	-	-
CCC(C(=O)OCC(=O)Nc1c(Cl)cccc1Cl)c1ccccc1 (stereo not drawn)	-	-	-	15.4	-	-	-
CC(C)c1nc2c(c(=O)c3ccccc3n2C)c(=O)n1CCc1ccccc1	-	-	-	-	-	.	.
CCC(C)NC(=O)c1cnc2n(c1=O)CCS2 (stereo not drawn)	-	-	-	25	-	-	-
O=C(O)CCS(=O)(=O)c1nc(-c2cccs2)cc(C(F)(F)F)n1	.	-	-	-	-	.	.
CNC(=O)CSCc1c(F)cccc1Cl	.	-	-	-	-	.	.
COc1ccc(S(=O)(=O)N2CCOCC2)cc1NC(=O)CSc1nnc(C2CC2)n1N	-	-	-	-	-	.	.
O=C(c1ccccc1)c1ccccc1C(=O)N1CCN(C(=O)c2ccccc2)CC1	-	-	-	-	-	.	.
C[N+]1([O-])[C@@H]2Cc3cc4c(cc3[C@@H]1Cc1cc3c(cc12)OCO3)OCO4 (stereo partly drawn)	.	.	-	.	.	.	.
Clc1ccc(N2N=C(c3cccs3)CC2c2ccco2)cc1 (stereo not drawn)	.	-	-	14.1	-	18.9	55.2
COc1ccc(F)cc1S(=O)(=O)n1nnc2ccccc21	-	-	-	74	-	-	-
O=C1c2ccccc2C(=O)N1CCCc1nc(-c2ccccn2)no1	-	-	-	-	-	.	.
CC1=NN(c2ccccc2)C(=O)C1(C)[N+](=O)[O-] (stereo not drawn)	-	-	-	-	-	.	.
Cc1ccc(NC2=Nc3ccccc3N3C2=Nc2c(c(C)nn2-c2ccccc2)C3c2ccc(O)c(O)c2)cc1 (stereo not drawn)	.	-	-	-	-	.	.
CC(=O)Nc1nc(SCc2ccc(Cl)cc2Cl)n[nH]1	.	-	-	12	-	-	-
CCOCCCNS(=O)(=O)c1ccc(NC(=O)N2c3ccccc3Sc3ccccc32)cc1	.	-	-	34.0	-	-	-
O=c1cc(O)c2ccccc2n1Cc1ccccc1	-	-	-	-	-	.	.
CCOc1ccc(CCNC(=O)COC(=O)c2ccc(OC)c(OC)c2OC)cc1OCC	-	-	-	-	-	.	.
CCOCCCn1c(=NC(=O)c2cccs2)c(C#N)cc2c(=O)n3ccccc3nc21	-	-	-	15	-	-	30
CNC(=O)c1cccnc1Nc1cccc(C(F)(F)F)c1	-	-	-	33.4	-	-	-
COc1cccc(NC(=O)Nc2ccc(C(C)(C)C)cc2)c1	-	-	-	-	-	.	.
COc1ccc(N2CC(C(=O)NCc3ccccc3)CC2=O)cc1 (stereo not drawn)	-	-	-	32	-	-	-
SMILES	S1P3 antagonist	PERK inh	m-calpain inh	S1P4 agonist	S1P4 antag	S1P4 agonist cf	S1P1 ag
O=C(CSc1nc2ncc(Br)cc2[nH]1)Nc1ccc2c(c1)OCO2	-	-	-	28.9	-	-	-
Cc1cc(C)n(-c2nnc3c4ccccc4n(C)c3n2)n1	-	-	-	-	-	.	.
COc1ccc(NC(=O)CSc2nc(N)c3cc4c(nc3n2)CCCC4)cc1	-	-	-	11	-	-	-
Cc1ccc(CCNC(=O)c2nnn(-c3cc(C)cc(C)c3)c2N)cc1	-	-	-	11.0	-	-	-
C/C(CC(=O)Nc1ccc(OCc2ccccc2)cc1)=N\NC(=O)C(=O)Nc1cccc(C)c1	-	-	-	19.0	-	-	-
O=C(Oc1cccnc1)c1ccco1	.	-	-	-	-	.	.
NS(=O)(=O)c1ccc(Oc2ccc(S(N)(=O)=O)cc2)cc1	-	-	-	-	-	.	.
CCN(CC)C(=O)C1CCCN(Cc2ccccc2)C1 (stereo not drawn)	.	-	-	22	-	-	-
c1ccc(N2N=C(c3cccs3)CC2c2ccco2)cc1 (stereo not drawn)	.	-	-	-	-	.	.
CC12c3ccccc3C(c3ccccc31)C1C(=O)N(Cc3cccnc3)C(=O)[C@H]12 (stereo partly drawn)	-	-	-	39.8	-	-	-
Cc1c(CNC(=O)c2c([N+](=O)[O-])cnn2C)cnn1C	-	-	-	-	-	.	.
CCC(=O)Nc1cccc(C(=O)/C=C/c2ccc(F)cc2)c1	-	-	-	-	-	.	.
O=C(COC(=O)c1ccc([N+](=O)[O-])o1)Nc1cccc(S(=O)(=O)N2CCCCC2)c1	-	-	-	-	-	.	.
C(=C\c1nccc2c1[nH]c1ccccc12)/c1ccccc1	-	-	-	11.2	-	-	-
CN1CCN(Cc2c(O)ccc3cc(Br)ccc23)CC1	-	-	-	32.1	-	-	-
O=C(Cn1cnc2cc([N+](=O)[O-])ccc2c1=O)Nc1ccc2c(c1)OCO2	-	-	-	24	-	-	-
CCOc1ccc(-c2nnn(CC(=O)NCc3ccccc3)n2)cc1	-	-	-	19.1	-	-	-
CCCNC(=O)c1noc2c1CCc1cc(OC)ccc1-2	-	-	-	-	-	.	.
Cc1nc(Sc2nnnn2C)c2c3c(sc2n1)CCC3	-	-	-	11.4	-	-	-
O=c1cc(CSc2nnc(Nc3ccccc3F)s2)nc2sccn12	-	-	-	55	-	-	-
CCCc1ccc(OCC(=O)Nc2cc(S(=O)(=O)CC)ccc2O)cc1	-	-	-	12.4	-	-	-
COc1cc(C2Oc3ccccc3C=C2[N+](=O)[O-])cc(OC)c1OC (stereo not drawn)	-	-	-	-	-	.	.
COC(=O)c1ccc(NC(=O)c2ccccc2)o1	.	-	-	24.8	-	-	-
O=C(CCSCCC(=O)Nc1c(F)c(F)c(F)c(F)c1F)Nc1c(F)c(F)c(F)c(F)c1F	-	-	-	-	-	.	.
CCCN(CCC)c1ccc(/C=C/c2ccc3cc(OCC)ccc3n2)cc1	-	-	-	17	-	30	47
SMILES	S1P3 antagonist	PERK inh	m-calpain inh	S1P4 agonist	S1P4 antag	S1P4 agonist cf	S1P1 ag
COc1ccc(SCC(=O)Nc2ccccc2Cl)cc1	-	-	-	114	-	-	-
CN(C)c1cc(-c2ccc(Br)cc2)oc(=O)c1Cl	-	-	-	-	-	.	.
CC(C)N1C(=O)CCC1C(=O)NCc1cccs1 (stereo not drawn)	-	-	-	-	-	.	.
CC(OC(=O)c1cc2sccc2n1C)C(=O)NCc1cccs1 (stereo not drawn)	-	-	-	22	-	-	-
COc1ccc(-c2cc(C(=O)N/N=C/c3ccc(OC)c(COCC(F)(F)C(F)F)c3)c3ccccc3n2)c(OC)c1	.	-	-	72	-	-	-
CCOC(=O)N1CCN(S(=O)(=O)c2ccc(OCC(=O)OC)c(C)c2)CC1	-	-	-	-	-	.	.

Source: PubChem BioAssay (several laboratories)
